The results in this text go back to PubChem BioAssay (Tox21).

Results filed as inconclusive are left out. Activity calls are given as the source filed them. Calls follow the shape of the dose curve; as a rule, active = well fitted cell-killing curve with a large enough effect in the repeat runs; inconclusive = weak or mixed curves, or effect the other way; inactive = no such curve, though single readings can be large or run the other way.
% is scaled to controls: 0 for no effect and ±100 for the full control effect; potency is read from the fitted curve at half-maximal effect.

The nature of this assay: qHTS assay to identify small molecule agonists of the estrogen receptor alpha (ER-alpha) signaling pathway in the presence of an antagonist - cell viability counter screen (AID 1259386). Also: nearly all actives have a fitted effect of over 30% in size. As to conditions: VM7Luc4E2 viability, CellTiter-Fluor fluorescence, 22 h; series mostly up to 92.4 µM; activity change, negative = cytotoxicity: at the top concentration. The source says: National Center for Advancing Translational Sciences [NCATS]
NIH Chemical Genomics Center [NCGC]
U.S. Environmental Protection Agency [EPA]
National Institutes of Environmental Health Sciences [NIEHS]
National Toxicology Program [NTP]
U.S. Food and Drug Administration [FDA]
Estrogen receptor (ER), a member of nuclear hormone receptor plays an important role in development, metabolic homeostasis and reproduction. Two subtypes of ER, ER-alpha and ER-beta, have similar expression patterns with some uniqueness in both types. Endocrine disrupting chemicals (EDCs) and their interactions with steroid hormone receptors like ER causes disruption of normal endocrine function. Therefore, it is important to understand the effect of environmental chemicals in ER signaling pathway. For identifying ER agonists, VM7Luc4E2 cell line has been used in the current assay.
VM7Luc4E2 cell line (provided by Denison MS, University of California) endogenously expresses full-length ER-alpha and is stably transfected with a plasmid containing four estrogen responsive elements (ERE) upstream of a luciferase reporter gene. This current screening for measuring luciferase reporter gene activity using VM7Luc4E2 cells against Tox21 10K library collection is a confirmation study on agonist mode screening in presence of ER-antagonist (ICI-182,780) at 10.0nM final concentration. The cytotoxicity of the compounds was tested in parallel by measuring the cell viability using CellTiter-Fluor assay system (Promega, Madison, WI) in the same wells.
Tox21 Assay Protocol Summary:
VM7Luc4E2 cells were cultured in phenol red free assay medium containing 10% charcoal stripped FBS for 5 days prior to the assay. The cells were dispensed at 4,000 cells in 4uL of assay medium per well into white wall/solid-bottom 1536-well plates (Corning Life Sciences, Corning, NY) using a Multidrop Combi (Thermo Fisher Scientific Inc., Waltham, MA) dispenser. After the assay plates were incubated at 37C and 5% CO2 for 24hr, 1uL of 10.0nM (final concentration) ICI-182,780 or assay buffer was added using two separate tips of Flying Reagent Dispenser (FRD, Aurora Discovery, San Diego, CA). Then 23nL of compounds dissolved in DMSO at 15 concentrations and positive controls or DMSO only was transferred to the assay plates by a Pintool station (Wako, San Diego, CA). The assay plates were incubated at 37C and 5% CO2 for 22hr. After 21hr incubation at 37C, 1uL/well CellTiter-Fluor reagent (Promega Corporation, Madison, WI) was added to each well using FRD and after 1hr incubation at 37C and 5% CO2, the fluorescence signal was measured on ViewLux plate reader (PerkinElmer, Shelton, CT).
In general terms: Quantitative high-throughput screening tests each substance at several concentrations.
On to `CCCCC(CC)COC(=O)OOC(C)(C)C` (stereo not given), for which the “activity change, negative = cytotoxicity” value was 8.44% (inactive).
For `CCOC(=O)Cc1ccccc1`, the “activity change, negative = cytotoxicity” value is 0.607% (inactive).
On to `O=S(=O)(O)F`, for which the “activity change, negative = cytotoxicity” value was -4.77% (inactive).
Regarding `CCCN`, the “activity change, negative = cytotoxicity” value is -0.969% (inactive).
As to `CCOP(=O)(OCC)Oc1cc(C)nc(C(C)C)n1`, the “activity change, negative = cytotoxicity” value was -0.454% (inactive).
Same read-out and setting: the result for `O=[N+]([O-])[O-].[Tl+]` reads -0.795% (inactive); that for `O=NN(CCO)CCO`, -8.42% (inactive).
The same measure, in the same setting: the value for `ClC1(Cl)C2(Cl)C3(Cl)C4(Cl)C(Cl)(Cl)C5(Cl)C3(Cl)C1(Cl)C5(Cl)C24Cl` (stereo not given) was 8.04% (inactive); that for `COc1nc(C)nc(NC(=O)NS(=O)(=O)c2ccccc2Cl)n1` was 2.88% (inactive).
In the case of `CCN(CC)C(=S)S`, the Potency result was “inactive”.
Turning to `CC(=O)[O-].CC(=O)[O-].[Co+2]`, the “activity change, negative = cytotoxicity” value was -1.93% (inactive).
For `N#CSCc1ccccc1`, the “activity change, negative = cytotoxicity” value was -3.73% (inactive).
Consider `C[C@]12C/C(=C/O)C(=O)C[C@@H]1CC[C@@H]1[C@@H]2CC[C@@]2(C)[C@H]1CC[C@]2(C)O`, for which the Potency entry is “inactive”.
For the compound `Brc1ccc(Oc2ccc(Br)cc2Br)c(Br)c1`, the “activity change, negative = cytotoxicity” value is 0.66% (inactive).
For the compound `CC[C@]1(O)CC[C@H]2[C@@H]3CCC4=CCCC[C@@H]4[C@H]3CC[C@@]21C`, the “activity change, negative = cytotoxicity” value was 1.6% [at 42.5 µM] (inactive).
Still for that read-out and setting: the value for `CCC(C)Nc1c([N+](=O)[O-])cc(C(C)(C)C)cc1[N+](=O)[O-]` (stereo not given) was -12.4% (inactive).
The same measure, in the same setting: the result for `Cc1ccc(C)c2ccccc12` reads 3.94% (inactive).
Consider `COc1ccc2[nH]cc(CCN(C(C)C)C(C)C)c2c1`, for which the “activity change, negative = cytotoxicity” value was -10.2% (inactive).
Turning to `NC(=O)C(Cl)Cl`, the “activity change, negative = cytotoxicity” value is 4.78% (inactive).
Still for that read-out and setting: the result for `COc1cnc(OC)n2nc(NS(=O)(=O)c3c(OCC(F)F)cccc3C(F)(F)F)nc12` reads -4.57% (inactive); that for `O=C(N[C@H]1N=C(c2ccccc2F)c2cccc3c2N(CC3)C1=O)c1cc2ccccc2[nH]1`, -13.4% [at 42.5 µM] (inactive); that for `O=S1(=O)OCC2C(CO1)C1(Cl)C(Cl)=C(Cl)C2(Cl)C1(Cl)Cl` (stereo not given), 1.77% (inactive).
For `OCC(Br)CBr` (stereo not given), the “activity change, negative = cytotoxicity” value is 2.32% (inactive).
`CC(=O)[O][Pb]([c]1ccccc1)([c]1ccccc1)[c]1ccccc1`: the Potency was 19.3 µM (active).
On the same count and under the same terms, the value for `c1cc[n+]2c(c1)-c1cccc[n+]1CC2` was 29.8 µM (active).
Same read-out and setting: the result for `Oc1ccc([C@H]2CNCc3c2ccc(O)c3O)cc1O` reads 26.6 µM (active).
Turning to `O=C(O)[C@H](O)[C@@H](O)C(=O)O`, the “activity change, negative = cytotoxicity” value is 6.36% (inactive).
Turning to `O=[N+]([O-])c1cccc2cccc([N+](=O)[O-])c12`, the “activity change, negative = cytotoxicity” value was 0.243% (inactive).
For the compound `CO/N=C(/C1=NOCCO1)c1ccccc1Oc1ncnc(Oc2ccccc2Cl)c1F`, the Potency was 27.3 µM (active).
`CSC(C)(C)/C=N/O`: the “activity change, negative = cytotoxicity” value was 6.36% (inactive).
Take `Clc1c(Cl)c(Cl)c(Cl)c(Cl)c1Cl`: the activity change, negative = cytotoxicity is 1.86% [at 8.39 µM] (inactive).
On the same count and under the same terms, the value for `CCCCC(CC)COC(=O)c1ccccc1C(=O)OCC(CC)CCCC` (stereo not given) was 1.6% (inactive); that for `Nc1cc(Cl)ccc1Cl` was 5.03% (inactive); that for `CCCCC/C=C\C/C=C\C/C=C\C/C=C\CCCC(=O)NCC(=O)O` was 1.19% [at 42.5 µM] (inactive).
The same measure, in the same setting: the result for `S=C=Nc1ccccc1` reads 0.361% (inactive); that for `CCN(CC)CCN1C(=O)CN=C(c2ccccc2F)c2cc(Cl)ccc21`, -7.93% [at 42.5 µM] (inactive).
`O.O.O.O=C([O-])[C@H]([O-])[C@@H]([O-])C(=O)[O-].O=C([O-])[C@H]([O-])[C@@H]([O-])C(=O)[O-].[K+].[K+].[Sb+3].[Sb+3]`: the Potency was 54.8 µM (active).
In the case of `CC(C)c1c(CN(C)C(C)Cc2ccccc2)n(C)n(-c2ccccc2)c1=O` (stereo not given), the “activity change, negative = cytotoxicity” value is 1.24% [at 42.5 µM] (inactive).
Still for that read-out and setting: the result for `CC(C)(C)c1ccc(OP(=O)(Oc2ccccc2)Oc2ccccc2)cc1` reads -6.14% (inactive); that for `CCN(CC)Cc1nccn1-c1ccc([N+](=O)[O-])cc1C(=O)c1ccccc1Cl`, -6.31% [at 42.5 µM] (inactive).
